# System: Plasmodium falciparum NF54
# Test: growth inhibition relative to untreated control; higher = more inhibition
# Settings: 5 µM; minimal medium (MM); 72 h
# Summary of the method: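 P. falciparum NF54 ring stages (1% hematocrit, 1% parasitemia, 100 μL/well in 96-well half-area dark plates) were exposed for 72 h at 37 °C to single 5 μM or 1 μM doses of Pathogen Box compounds. The medium was minimal RPMI or minimal RPMI plus chorismate end-products (2.2 μM folate, 7.3 μM pABA, 7.3 μM pHBA, 111 μM tyrosine, 90 μM phenylalanine, tryptophan). Growth inhibition was read by SYBR Green, normalised to untreated controls, with uninfected erythrocytes as background.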
row,Compound,growth inhibition [%]
1,CNCCC(Oc1ccc(C(F)(F)F)cc1)c1ccccc1 (centres undefined),2.19
2,CC(C)(C)c1ccc(N[C@@H]2CCCC[C@H]2NC(=O)c2ccco2)cc1,1.67
3,Cc1cc(O)nc(-n2nc(C)cc2C)n1,< 0
4,CC1=Nc2ccc(Cl)cc2C(O)(c2ccc(C)cc2)N1CCN1CCCCC1 (centres undefined),86.9
5,CCn1ncc2c(NC3CCOCC3)c(CNC(=O)c3ccnn3C)c(C)nc21,91.4
6,Brc1cncc(-c2cc(NCCCn3ccnc3)nc(-c3ccccc3)n2)c1,90.1
7,NCCC(O)C(=O)N[C@@H]1C[C@H](N)[C@@H](OC2O[C@H](CN)[C@@H](O)[C@H](O)[C@H]2O)[C@H](O)C1OC1O[C@H](CO)[C@@H](O)[C@H](N)[C@H]1O (some centres undefined),< 0
8,COc1ccc(N(CCc2cccc(C)n2)C(C)=O)cc1,< 0
9,CN(C)c1cc(NC(=O)Nc2ccccc2)c2ccccc2n1,87.9
10,COc1cc(Br)cc2cc(C(=O)Nc3cccc(C(F)(F)F)c3)c(=O)oc12,< 0
11,COc1ccc(S(=O)(=O)Nc2ccc(CN3CCN(C(=O)c4cccc(C#N)c4)CC3)cc2)cc1,13.7
12,O=C(c1ccc(F)cc1)N(CCNc1ccccc1)c1ccccc1,4.16
13,CC[C@@H]([C@H](C)O)n1ncn(-c2ccc(N3CCN(c4ccc(OC[C@@H]5CO[C@@](Cn6cncn6)(c6ccc(F)cc6F)C5)cc4)CC3)cc2)c1=O,83.4
14,CN1CCN(CCCOc2ncc(Nc3ncc(-c4ccc(C(F)(F)F)c(F)c4)nc3C(N)=O)cn2)CC1,93.3

# Reference: the supplement of paper PMC6763611
